Laboratory results from PubChem BioAssay (NCI).
About 79,000 compounds went through this panel and 15% of them were active in at least one assay; those are over-represented in the sample as a whole. Active and inactive are the calls of the source. Rule as the data show it: active = growth inhibition above about 70%; inactive = the rest.

Experiment: NCI Yeast Anticancer Drug Screen. Data for the rad52 strain (AID 147);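 also: 0% = growth of vehicle-treated control cultures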
Details: S. cerevisiae rad52 mutant growth inhibition, hits give high values
Description: Growth inhibition of yeast strains with defined genetic alterations is measured as a screen for potential anti-cancer activity. Selected strains with alterations in DNA damage repair or cell cycle control were exposed to compounds and growth inhibition was measured relative to vehicle treated controls. The strain used in this assay is rad52

Measured: growth inhibition

CN1Cc2ccccc2/C=C\c2ccccc21
inactive: at 1.2 µM -3% | at 3.7 µM -4% | at 11.0 µM -1% | at 33.0 µM 25% | at 100.0 µM 39%

CCN(CC)C(C)(C)C(=O)/C=C/c1ccccc1
inactive: at 1.2 µM -1% | at 3.7 µM -1% | at 11.0 µM 0% | at 33.0 µM -1% | at 100.0 µM 2%

C/C(=N\O)C1CC2C=C(C#N)C1N(Cc1ccccc1)C2 (stereo not given)
inactive: at 1.2 µM -5% | at 3.7 µM -3% | at 11.0 µM -1% | at 33.0 µM 1% | at 100.0 µM 8%

Cn1ccnc1Oc1ccc(Cl)cc1
active: at 100.0 µM 97%
inactive: at 1.2 µM -7% | at 3.7 µM -11% | at 11.0 µM 7% | at 33.0 µM 61%

CN(C)CCn1c2c3ccccc3ccc2c2oc(=O)c3ccccc3c21
active: at 11.0 µM 94% | at 33.0 µM 98% | at 100.0 µM 97%
inactive: at 1.2 µM 24% | at 3.7 µM 21%

COCCOC(=O)CCn1cc(F)c(=O)[nH]c1=O
inactive: at 1.2 µM -1% | at 3.7 µM -1% | at 11.0 µM 11% | at 33.0 µM 31% | at 100.0 µM 62%

NC(=O)NN=C(CS)CS
active: at 100.0 µM 88%
inactive: at 1.2 µM -1% | at 3.7 µM 4% | at 11.0 µM 19% | at 33.0 µM 50%

CCCC/C=C/C(CC)(C(=O)OCC)C(=O)OCC
inactive: at 1.2 µM -1% | at 3.7 µM -2% | at 11.0 µM -4% | at 33.0 µM -1% | at 100.0 µM -2%
